# Test results: publication PMC7862700, “An all-to-all approach to the identification of sequence-specific readers for epigenetic DNA modifications on cytosine”
# What was measured:
# Test in all cases: DAPPL (digital affinity profiling via proximity ligation, sequencing); 10 mM Tris-HCl pH 7.5, 50 mM NaCl, 1 mM DTT, 4% glycerol, room temperature, 30 min; GST-TFs on glutathione beads, 16-mer random dsDNA library, 0.1% formaldehyde crosslink after washing; high values mean tight binding
# FLI1 = target: T1, FLI1 (Homo sapiens, UniProt Q01543 1-452); conditions: protein: recombinant; tags: N-terminal GST; dsDNA, one strand shown
# T1 sequence: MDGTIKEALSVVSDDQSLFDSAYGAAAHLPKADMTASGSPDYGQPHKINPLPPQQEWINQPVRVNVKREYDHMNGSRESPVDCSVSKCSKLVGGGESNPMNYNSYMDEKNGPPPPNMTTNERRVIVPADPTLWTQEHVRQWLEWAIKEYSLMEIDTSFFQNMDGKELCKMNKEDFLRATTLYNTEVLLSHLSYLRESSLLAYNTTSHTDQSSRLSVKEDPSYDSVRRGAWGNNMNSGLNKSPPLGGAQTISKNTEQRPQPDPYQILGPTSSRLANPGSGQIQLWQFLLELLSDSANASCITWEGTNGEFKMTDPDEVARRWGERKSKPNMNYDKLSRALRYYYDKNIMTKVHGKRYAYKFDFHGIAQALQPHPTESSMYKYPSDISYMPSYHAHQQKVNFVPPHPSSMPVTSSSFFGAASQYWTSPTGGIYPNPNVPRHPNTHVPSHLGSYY
# In short: (§1)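 A tag-only sample was pooled with DNA-barcoded human transcription factors that had been expressed in yeast as GST fusions and captured on glutathione beads. The pools were incubated for 30 min at room temperature with 200 nmole of a random double-stranded 16-mer DNA library in Tris/NaCl/DTT/glycerol buffer, then washed, crosslinked with 0.1% formaldehyde, proximity-ligated (BsaI/T4 ligase, 1 h, 37 °C), PCR-amplified and sequenced on an Illumina NextSeq500. Binding signal is each hexamer's read frequency for a factor divided by its frequency for the tag-only sample.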
# ELK1 = target: T2, ELK1 (Homo sapiens, UniProt P19419 1-428); conditions: protein: recombinant; tags: N-terminal GST; dsDNA, one strand shown
# T2 sequence: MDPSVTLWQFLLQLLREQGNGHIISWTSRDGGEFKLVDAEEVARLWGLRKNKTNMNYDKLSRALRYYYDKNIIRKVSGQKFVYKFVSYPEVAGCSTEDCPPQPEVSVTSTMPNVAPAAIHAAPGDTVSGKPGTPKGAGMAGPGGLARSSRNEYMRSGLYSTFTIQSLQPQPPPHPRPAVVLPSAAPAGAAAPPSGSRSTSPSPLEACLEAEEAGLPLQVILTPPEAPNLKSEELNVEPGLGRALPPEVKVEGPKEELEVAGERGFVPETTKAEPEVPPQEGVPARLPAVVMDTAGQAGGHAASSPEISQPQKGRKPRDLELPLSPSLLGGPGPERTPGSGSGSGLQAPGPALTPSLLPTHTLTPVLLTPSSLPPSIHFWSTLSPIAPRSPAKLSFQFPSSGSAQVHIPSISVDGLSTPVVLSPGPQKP
# In short: as §1
# GABPA = target: T3, GABPA (Homo sapiens, UniProt Q06546 1-454); conditions: protein: recombinant; tags: N-terminal GST; dsDNA, one strand shown
# T3 sequence: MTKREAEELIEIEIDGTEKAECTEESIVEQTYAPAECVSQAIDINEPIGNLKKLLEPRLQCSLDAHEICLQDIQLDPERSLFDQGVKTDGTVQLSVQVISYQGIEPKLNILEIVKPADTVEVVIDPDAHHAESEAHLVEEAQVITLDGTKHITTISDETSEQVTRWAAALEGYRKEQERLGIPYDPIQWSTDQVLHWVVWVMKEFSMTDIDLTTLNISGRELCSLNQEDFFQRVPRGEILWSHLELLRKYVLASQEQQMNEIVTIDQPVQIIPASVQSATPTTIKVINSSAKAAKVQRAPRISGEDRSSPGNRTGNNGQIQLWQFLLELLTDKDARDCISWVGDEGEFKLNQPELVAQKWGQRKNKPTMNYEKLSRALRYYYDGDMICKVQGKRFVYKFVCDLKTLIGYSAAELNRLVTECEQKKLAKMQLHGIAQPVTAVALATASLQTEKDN
# In short: as §1
# ERG = target: T4, ERG (Homo sapiens, UniProt P11308 1-479); conditions: protein: recombinant; tags: N-terminal GST; dsDNA, one strand shown
# T4 sequence: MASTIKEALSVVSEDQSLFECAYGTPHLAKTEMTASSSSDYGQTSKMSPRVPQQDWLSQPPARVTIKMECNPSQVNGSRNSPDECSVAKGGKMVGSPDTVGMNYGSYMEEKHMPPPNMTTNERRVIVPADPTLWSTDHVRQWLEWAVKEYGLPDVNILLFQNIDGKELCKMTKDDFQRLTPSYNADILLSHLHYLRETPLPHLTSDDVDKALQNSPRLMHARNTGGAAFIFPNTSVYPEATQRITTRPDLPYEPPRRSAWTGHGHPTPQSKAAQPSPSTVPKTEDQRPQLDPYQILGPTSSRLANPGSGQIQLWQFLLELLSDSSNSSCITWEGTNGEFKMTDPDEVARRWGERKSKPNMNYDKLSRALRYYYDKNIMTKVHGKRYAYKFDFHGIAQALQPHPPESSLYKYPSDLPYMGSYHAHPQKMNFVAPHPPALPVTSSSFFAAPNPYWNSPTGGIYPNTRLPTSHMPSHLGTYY
# In short: as §1
# ELF1 = ELF1 (Homo sapiens, UniProt P32519 1-619); conditions: protein: recombinant; tags: N-terminal GST; dsDNA, one strand shown
# In short: as §1
# EHF = target: T5, EHF (Homo sapiens, UniProt Q9NZC4 1-300); conditions: protein: recombinant; tags: N-terminal GST; dsDNA, one strand shown
# T5 sequence: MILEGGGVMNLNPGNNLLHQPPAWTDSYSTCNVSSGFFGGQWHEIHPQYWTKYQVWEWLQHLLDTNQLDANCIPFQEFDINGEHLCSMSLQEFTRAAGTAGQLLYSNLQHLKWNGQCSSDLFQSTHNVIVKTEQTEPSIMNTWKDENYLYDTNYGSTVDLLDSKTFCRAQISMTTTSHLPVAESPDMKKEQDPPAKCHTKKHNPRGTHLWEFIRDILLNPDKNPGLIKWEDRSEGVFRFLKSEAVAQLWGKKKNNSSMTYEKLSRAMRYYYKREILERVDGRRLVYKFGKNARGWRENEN
# In short: as §1
# SPI1 = SPI1 (Homo sapiens, UniProt P17947 1-270); conditions: protein: recombinant; tags: N-terminal GST; dsDNA, one strand shown
# In short: as §1
# SPIB = SPIB (Homo sapiens, UniProt Q01892 1-262); conditions: protein: recombinant; tags: N-terminal GST; dsDNA, one strand shown
# In short: as §1
# ELK3 = target: T6, ELK3 (Homo sapiens, UniProt P41970 1-407); conditions: protein: recombinant; tags: N-terminal GST; dsDNA, one strand shown
# T6 sequence: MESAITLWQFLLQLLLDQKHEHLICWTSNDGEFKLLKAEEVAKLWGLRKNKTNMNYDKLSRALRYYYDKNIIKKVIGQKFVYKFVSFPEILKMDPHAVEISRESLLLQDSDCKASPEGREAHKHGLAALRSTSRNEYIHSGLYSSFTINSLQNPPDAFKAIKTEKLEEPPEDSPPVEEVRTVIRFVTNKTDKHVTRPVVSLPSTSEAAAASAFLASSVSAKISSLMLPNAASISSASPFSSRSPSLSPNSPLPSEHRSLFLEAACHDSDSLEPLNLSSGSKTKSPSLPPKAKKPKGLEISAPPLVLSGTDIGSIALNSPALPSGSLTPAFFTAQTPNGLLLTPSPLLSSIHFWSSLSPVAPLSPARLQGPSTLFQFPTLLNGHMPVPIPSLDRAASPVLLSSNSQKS
# In short: as §1
# FEV = target: T7, FEV (Homo sapiens, UniProt Q99581 1-238); conditions: protein: recombinant; tags: N-terminal GST; dsDNA, one strand shown
# T7 sequence: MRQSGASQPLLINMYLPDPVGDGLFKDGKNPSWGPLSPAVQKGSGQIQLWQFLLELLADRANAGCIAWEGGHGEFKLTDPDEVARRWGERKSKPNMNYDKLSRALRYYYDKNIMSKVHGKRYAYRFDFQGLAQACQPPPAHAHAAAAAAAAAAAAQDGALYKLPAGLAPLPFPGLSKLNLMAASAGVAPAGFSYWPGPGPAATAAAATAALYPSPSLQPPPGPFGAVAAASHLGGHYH
# In short: as §1
# ETV5 = ETV5 (Homo sapiens, UniProt P41161 1-510); conditions: protein: recombinant; tags: N-terminal GST; dsDNA, one strand shown
# In short: as §1
# HSF1 = HSF1 (Homo sapiens, UniProt Q00613 1-529); conditions: protein: recombinant; tags: N-terminal GST; chain copies: 3; dsDNA, one strand shown
# In short: as §1
# SPIC = target: T8, SPIC (Homo sapiens, UniProt Q8N5J4 1-248); conditions: protein: recombinant; tags: N-terminal GST; dsDNA, one strand shown
# T8 sequence: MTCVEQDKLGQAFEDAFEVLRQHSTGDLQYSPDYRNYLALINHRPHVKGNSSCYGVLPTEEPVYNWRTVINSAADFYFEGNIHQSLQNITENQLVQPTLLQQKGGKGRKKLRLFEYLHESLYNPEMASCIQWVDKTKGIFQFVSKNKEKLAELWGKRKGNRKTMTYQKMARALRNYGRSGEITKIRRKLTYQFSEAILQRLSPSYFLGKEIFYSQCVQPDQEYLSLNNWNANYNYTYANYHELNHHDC
# In short: as §1
# ELF4 = ELF4 (Homo sapiens, UniProt Q99607 1-663); conditions: protein: recombinant; tags: N-terminal GST; dsDNA, one strand shown
# In short: as §1
# ELK4 = target: T9, ELK4 (Homo sapiens, UniProt P28324-2 1-405); conditions: protein: recombinant; tags: N-terminal GST; dsDNA, one strand shown
# T9 sequence: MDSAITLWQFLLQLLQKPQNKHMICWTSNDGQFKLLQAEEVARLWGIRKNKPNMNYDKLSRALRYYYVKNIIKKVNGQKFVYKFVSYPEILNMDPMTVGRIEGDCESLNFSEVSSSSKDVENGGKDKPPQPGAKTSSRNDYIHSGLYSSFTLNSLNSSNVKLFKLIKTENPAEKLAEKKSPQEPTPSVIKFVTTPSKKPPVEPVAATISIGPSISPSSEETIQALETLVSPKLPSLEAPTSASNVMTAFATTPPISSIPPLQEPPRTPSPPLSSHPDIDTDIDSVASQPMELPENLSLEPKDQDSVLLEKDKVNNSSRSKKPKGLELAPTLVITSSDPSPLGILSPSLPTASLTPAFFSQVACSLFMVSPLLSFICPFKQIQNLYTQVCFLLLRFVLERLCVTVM
# In short: as §1
# ETV2 = target: T10, ETV2 (Homo sapiens, UniProt O00321 1-342); conditions: protein: recombinant; tags: N-terminal GST; dsDNA, one strand shown
# T10 sequence: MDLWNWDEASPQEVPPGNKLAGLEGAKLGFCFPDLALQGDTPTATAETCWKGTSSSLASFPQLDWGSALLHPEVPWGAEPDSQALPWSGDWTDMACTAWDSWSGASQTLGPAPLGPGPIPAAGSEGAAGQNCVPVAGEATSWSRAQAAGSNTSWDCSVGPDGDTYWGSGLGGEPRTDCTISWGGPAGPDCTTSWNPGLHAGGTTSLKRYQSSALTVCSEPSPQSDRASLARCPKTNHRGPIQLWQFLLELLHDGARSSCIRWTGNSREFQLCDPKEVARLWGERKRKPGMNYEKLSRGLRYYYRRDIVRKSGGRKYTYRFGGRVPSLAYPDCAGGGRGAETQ
# In short: as §1
# ELF3 = target: T11, ELF3 (Homo sapiens, UniProt P78545 1-371); conditions: protein: recombinant; tags: N-terminal GST; dsDNA, one strand shown
# T11 sequence: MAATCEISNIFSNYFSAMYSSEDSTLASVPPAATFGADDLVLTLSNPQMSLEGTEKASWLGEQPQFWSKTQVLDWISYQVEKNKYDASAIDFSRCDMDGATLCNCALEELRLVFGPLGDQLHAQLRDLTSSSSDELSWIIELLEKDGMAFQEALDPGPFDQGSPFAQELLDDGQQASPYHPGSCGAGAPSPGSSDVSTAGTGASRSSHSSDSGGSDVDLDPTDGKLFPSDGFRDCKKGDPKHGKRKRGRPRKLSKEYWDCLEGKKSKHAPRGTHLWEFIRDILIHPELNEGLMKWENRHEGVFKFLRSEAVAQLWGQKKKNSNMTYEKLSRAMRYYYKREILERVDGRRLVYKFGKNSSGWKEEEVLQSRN
# In short: as §1
# CRX = CRX (Homo sapiens, UniProt O43186 1-299); conditions: protein: recombinant; tags: N-terminal GST; dsDNA, one strand shown
# In short: as §1
# ETV1 = ETV1 (Homo sapiens, UniProt P50549 1-477); conditions: protein: recombinant; tags: N-terminal GST; dsDNA, one strand shown
# In short: as §1
# Chain of HSF1 (Q00613 whole entry): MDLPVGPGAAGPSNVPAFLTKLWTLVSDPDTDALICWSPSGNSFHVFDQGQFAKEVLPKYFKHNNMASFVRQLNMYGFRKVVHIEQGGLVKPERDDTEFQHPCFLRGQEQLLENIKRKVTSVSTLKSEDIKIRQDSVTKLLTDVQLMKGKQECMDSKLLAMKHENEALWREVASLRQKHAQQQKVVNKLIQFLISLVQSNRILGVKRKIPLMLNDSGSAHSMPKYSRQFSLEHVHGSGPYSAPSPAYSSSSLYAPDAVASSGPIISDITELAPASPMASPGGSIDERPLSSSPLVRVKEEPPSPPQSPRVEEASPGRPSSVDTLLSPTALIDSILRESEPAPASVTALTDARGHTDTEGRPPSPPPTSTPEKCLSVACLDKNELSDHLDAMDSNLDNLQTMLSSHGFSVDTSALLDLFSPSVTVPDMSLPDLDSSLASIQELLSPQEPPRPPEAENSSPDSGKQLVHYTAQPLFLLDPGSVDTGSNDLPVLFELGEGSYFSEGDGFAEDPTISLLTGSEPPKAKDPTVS
# Chain of ETV5 (P41161 whole entry): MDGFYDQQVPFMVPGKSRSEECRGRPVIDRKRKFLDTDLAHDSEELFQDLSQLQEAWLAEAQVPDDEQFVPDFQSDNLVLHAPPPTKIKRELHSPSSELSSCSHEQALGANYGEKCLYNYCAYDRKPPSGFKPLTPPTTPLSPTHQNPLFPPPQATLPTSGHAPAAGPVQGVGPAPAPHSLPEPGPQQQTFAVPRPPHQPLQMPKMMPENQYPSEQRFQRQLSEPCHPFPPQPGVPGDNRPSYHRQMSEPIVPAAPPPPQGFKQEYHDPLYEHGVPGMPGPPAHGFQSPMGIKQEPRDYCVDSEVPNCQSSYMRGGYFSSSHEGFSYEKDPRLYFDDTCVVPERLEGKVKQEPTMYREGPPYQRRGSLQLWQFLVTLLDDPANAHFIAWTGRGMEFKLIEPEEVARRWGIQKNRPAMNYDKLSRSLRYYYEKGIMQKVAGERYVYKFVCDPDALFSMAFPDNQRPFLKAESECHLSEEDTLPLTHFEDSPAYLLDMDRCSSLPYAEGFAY
# Chain of SPIB (Q01892 whole entry): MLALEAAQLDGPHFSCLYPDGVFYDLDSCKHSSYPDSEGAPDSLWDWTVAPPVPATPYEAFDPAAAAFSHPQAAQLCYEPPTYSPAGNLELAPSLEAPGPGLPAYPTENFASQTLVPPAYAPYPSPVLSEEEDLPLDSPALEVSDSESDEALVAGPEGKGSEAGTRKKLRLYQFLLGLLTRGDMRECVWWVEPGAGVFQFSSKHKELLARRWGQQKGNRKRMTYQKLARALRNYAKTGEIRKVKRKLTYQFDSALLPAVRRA
# Chain of CRX (O43186 whole entry): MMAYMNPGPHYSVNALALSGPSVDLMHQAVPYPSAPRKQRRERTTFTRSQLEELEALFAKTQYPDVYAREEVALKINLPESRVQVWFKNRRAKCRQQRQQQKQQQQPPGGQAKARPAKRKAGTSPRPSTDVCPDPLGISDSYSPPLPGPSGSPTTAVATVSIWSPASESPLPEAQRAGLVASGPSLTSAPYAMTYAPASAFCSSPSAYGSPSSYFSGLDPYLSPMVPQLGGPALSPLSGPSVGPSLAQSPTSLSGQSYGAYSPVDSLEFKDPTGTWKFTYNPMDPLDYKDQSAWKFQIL
# Chain of ELF4 (Q99607 whole entry): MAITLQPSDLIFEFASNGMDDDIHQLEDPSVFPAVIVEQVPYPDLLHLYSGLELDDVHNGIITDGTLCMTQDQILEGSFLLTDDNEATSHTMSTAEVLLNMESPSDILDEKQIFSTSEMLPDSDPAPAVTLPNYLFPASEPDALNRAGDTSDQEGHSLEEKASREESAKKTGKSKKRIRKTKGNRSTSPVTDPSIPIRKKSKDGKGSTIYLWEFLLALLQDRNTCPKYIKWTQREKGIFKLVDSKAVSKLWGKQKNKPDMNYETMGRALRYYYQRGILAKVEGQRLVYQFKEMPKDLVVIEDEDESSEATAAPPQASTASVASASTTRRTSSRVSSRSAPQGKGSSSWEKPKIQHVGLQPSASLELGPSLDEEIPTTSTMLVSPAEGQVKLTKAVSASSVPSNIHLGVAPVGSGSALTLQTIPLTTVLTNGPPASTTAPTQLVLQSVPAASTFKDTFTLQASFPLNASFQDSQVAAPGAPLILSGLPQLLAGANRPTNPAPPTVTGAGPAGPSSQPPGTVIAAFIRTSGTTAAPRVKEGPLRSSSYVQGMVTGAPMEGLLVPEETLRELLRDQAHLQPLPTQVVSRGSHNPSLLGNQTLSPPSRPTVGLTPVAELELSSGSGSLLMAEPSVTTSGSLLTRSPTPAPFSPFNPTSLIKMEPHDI
# Chain of ELF1 (P32519 whole entry): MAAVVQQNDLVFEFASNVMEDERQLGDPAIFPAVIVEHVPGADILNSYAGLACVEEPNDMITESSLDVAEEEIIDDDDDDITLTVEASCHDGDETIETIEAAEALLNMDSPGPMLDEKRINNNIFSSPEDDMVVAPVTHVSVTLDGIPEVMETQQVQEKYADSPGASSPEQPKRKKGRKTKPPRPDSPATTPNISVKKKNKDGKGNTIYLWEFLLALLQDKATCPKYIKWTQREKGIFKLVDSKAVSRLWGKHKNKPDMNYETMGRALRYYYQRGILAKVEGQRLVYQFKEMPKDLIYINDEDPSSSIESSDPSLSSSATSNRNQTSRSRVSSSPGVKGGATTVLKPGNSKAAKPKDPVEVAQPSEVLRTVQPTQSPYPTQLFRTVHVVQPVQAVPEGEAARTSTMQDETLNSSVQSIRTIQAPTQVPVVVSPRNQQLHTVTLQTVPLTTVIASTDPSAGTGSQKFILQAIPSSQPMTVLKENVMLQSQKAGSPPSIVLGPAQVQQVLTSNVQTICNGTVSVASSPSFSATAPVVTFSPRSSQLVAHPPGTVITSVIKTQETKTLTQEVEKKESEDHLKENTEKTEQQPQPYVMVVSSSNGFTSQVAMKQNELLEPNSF
# Chain of ETV1 (P50549 whole entry): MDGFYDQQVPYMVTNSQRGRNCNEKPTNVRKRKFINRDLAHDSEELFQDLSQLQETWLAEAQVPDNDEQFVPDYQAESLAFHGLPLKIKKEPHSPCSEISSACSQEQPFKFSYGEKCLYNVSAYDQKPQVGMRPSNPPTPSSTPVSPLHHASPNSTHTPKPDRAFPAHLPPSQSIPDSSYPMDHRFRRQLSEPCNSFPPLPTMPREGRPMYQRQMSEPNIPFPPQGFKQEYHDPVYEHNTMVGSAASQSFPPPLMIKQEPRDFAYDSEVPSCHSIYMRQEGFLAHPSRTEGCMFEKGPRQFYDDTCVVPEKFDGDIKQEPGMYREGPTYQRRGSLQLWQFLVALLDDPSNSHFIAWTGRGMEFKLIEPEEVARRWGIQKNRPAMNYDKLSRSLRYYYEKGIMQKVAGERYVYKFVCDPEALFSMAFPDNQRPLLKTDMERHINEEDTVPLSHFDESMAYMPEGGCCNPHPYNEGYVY
sequence,measurement,setting,value
TCTTCA,binding signal,FLI1,"1.43 fold enrichment (6-mer frequency, TF over GST control)"
same,binding signal,ELK1,"1.19 fold enrichment (6-mer frequency, TF over GST control)"
same,binding signal,GABPA,"1.16 fold enrichment (6-mer frequency, TF over GST control)"
same,binding signal,ERG,"1.16 fold enrichment (6-mer frequency, TF over GST control)"
same,binding signal,ELF1,"1.33 fold enrichment (6-mer frequency, TF over GST control)"
same,binding signal,EHF,"1.14 fold enrichment (6-mer frequency, TF over GST control)"
same,binding signal,SPI1,"1.21 fold enrichment (6-mer frequency, TF over GST control)"
same,binding signal,SPIB,"1.27 fold enrichment (6-mer frequency, TF over GST control)"
same,binding signal,ELK3,"1.27 fold enrichment (6-mer frequency, TF over GST control)"
same,binding signal,FEV,"1.15 fold enrichment (6-mer frequency, TF over GST control)"
same,binding signal,ETV5,"1.17 fold enrichment (6-mer frequency, TF over GST control)"
same,binding signal,HSF1,"1.24 fold enrichment (6-mer frequency, TF over GST control)"
same,binding signal,SPIC,"1.14 fold enrichment (6-mer frequency, TF over GST control)"
same,binding signal,ELF4,"1.2 fold enrichment (6-mer frequency, TF over GST control)"
same,binding signal,ELK4,"1.07 fold enrichment (6-mer frequency, TF over GST control)"
same,binding signal,ETV2,"1.18 fold enrichment (6-mer frequency, TF over GST control)"
same,binding signal,ELF3,"1.46 fold enrichment (6-mer frequency, TF over GST control)"
same,binding signal,CRX,"1.14 fold enrichment (6-mer frequency, TF over GST control)"
same,binding signal,ETV1,"1.28 fold enrichment (6-mer frequency, TF over GST control)"
